KB-3-1 tox: kills parental KB-3-1 adenocarcinoma cells; Potency, µM (series often up to 46.1 µM), actives largely listed as cytotoxic; 1.4% of 400,000 active; KB-3-1 viability, CellTiter-Glo ATP luminescence, 72 h; note: nearly all actives have a fitted effect of over 60% in size
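Viability of parental KB-3-1 cells, measured by CellTiter-Glo luminescence, followed a 72 h incubation at 37 °C with pinned compounds in phenol-red-free DMEM containing 10% FBS.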
HT1080-NT tox: kills 2HG-producing HT-1080-NT fibrosarcoma cells; 1.6% of 360,000 active; AID 686970; HT-1080-NT fibrosarcoma viability, CellTiter-Glo ATP luminescence, 48 h; Potency, µM (top dose mostly 46.1 µM), hits mostly cytotoxic;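 note: NT is the 2HG producing partner of a matched IDH1 knockdown line; nearly all actives have a fitted effect of over 55% in size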
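750 cells/well, RPMI + 5% FBS; 2 h settle, compound pin-transfer, 48 h at 37 degrees C. CellTiter-Glo 10 min RT, luminescence. Normalized to DMSO and media-only wells.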
KB-V1 MDR tox: KB-V1 MDR subline cytotoxicity | 3.4% of 400,000 active | Potency, µM (highest dose often 46.1 µM), hits mostly cytotoxic | KB-V1 MDR cells viability, CellTiter-Glo, 72 h | AID 1347076; note: nearly all actives have a fitted effect of over 60% in size
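Potencies derive from concentration-effect curves fitted to normalized luminescence (CellTiter-Glo) of KB-V1 cells treated for 72 h at 37 degrees C in phenol-red-free DMEM containing 10% FBS.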
MCF10A rerep: induces DNA re-replication in MCF 10a normal breast cells. MCF 10A DNA re-replication, Hoechst nuclear intensity, 48 h. 2.9% of 350,000 active. Potency, µM (top dose mostly 46.1 µM), hits mostly activators. AID 624296; note: nearly all actives have a fitted effect of over 50% in size
HT1080 IDH1KD tx: toxicity to HT-1080 IDH1 knockdown cells (counter line); HT-1080 IDH1 knockdown viability, ATP luminescence, 48 h; Potency, µM (titrated, usually from 46.1 µM), actives largely listed as cytotoxic; 2% of 360,000 active; AID 686971
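IDH1KD HT-1080 cells, 750/well, RPMI + 5% FBS; compound pinned after 2 h settling; 48 h, 37 °C; CellTiter-Glo luminescence; % activity normalised to DMSO and no-cell wells; curves fitted, classed by r2 and efficacy.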
SW480 rereplic: DNA re-replication induction in SW480 cells. SW480 DNA re-replication, Hoechst DNA content imaging, 48 h. Potency, µM (series often up to 46.1 µM), actives largely listed as activators. 1.8% of 340,000 active. AID 624297; note: nearly all actives have a fitted effect of over 55% in size
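SW480 cells exposed to compounds for 48 hr at 37 C, 5% CO2, then Hoechst-stained 40 min. Nuclear DNA content imaged by fluorescence scanning (405 nm excitation, 500-530 nm emission); re-replication scored as increased high-intensity nuclei.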
Each line names hits and unclear results; the compound was inactive in the other large screens. Compounds with a hit are over-represented: about 8% of the library has one in this group of screens. Calls come from the whole dose curve; as a rule, active = well fitted curve in the direction sought with a large enough effect; inconclusive = small, poorly fitted or top-dose-only effect, or another doubt; inactive = no such curve, though single readings can be large; an effect the other way counts as inactive or inconclusive.

CCN1CCN(C(c2cccs2)C(C)NS(=O)(=O)c2ccc(Br)cc2)CC1 (stereo not given)	KB-V1 MDR tox 23µM
Cc1cccc(N=N/C(=C\O)C(=O)c2cccs2)c1	HT1080-NT tox inconclusive, KB-V1 MDR tox 26µM, MCF10A rerep inconclusive, HT1080 IDH1KD tx 13µM
OCC1(Cc2cccc(Cl)c2)CCCN(Cc2ccc(F)c(F)c2)C1 (stereo not given)	MCF10A rerep inconclusive, HT1080 IDH1KD tx 26µM
COc1ccccc1N(C(C)=O)C1=C(Cl)C(=O)c2ccccc2C1=O	HT1080-NT tox 18.4µM, HT1080 IDH1KD tx 7.31µM (no result: MCF10A rerep, SW480 rereplic)
CCOc1ccccc1NC(=O)Cn1nc2c3cc(F)ccc3n(Cc3cccc(C)c3)cc-2c1=O	none (no result: HT1080-NT tox, MCF10A rerep, HT1080 IDH1KD tx, SW480 rereplic)
CC(OC(=O)c1ccc(F)cc1)C(=O)Nc1nc(-c2cccc([N+](=O)[O-])c2)cs1 (stereo not given)	KB-V1 MDR tox 20.6µM
COC(=O)c1ccc(Cl)c(NS(=O)(=O)c2ccc3c(c2)OCCO3)c1	KB-3-1 tox 5.8µM, HT1080-NT tox inconclusive, KB-V1 MDR tox 9.2µM, MCF10A rerep inconclusive, HT1080 IDH1KD tx 4.61µM, SW480 rereplic 18.4µM
O=C(Cc1ccccc1F)Nc1ccc(S(=O)(=O)Nc2ncccn2)cc1	none
COc1ccc(C(=O)c2oc3ccccc3c2NC(=O)c2nc(SC)ncc2Cl)cc1Cl	none (no result: HT1080-NT tox, MCF10A rerep, HT1080 IDH1KD tx, SW480 rereplic)
O=C(CNC(=O)c1cccc(F)c1)N/N=C/c1cc(Br)ccc1OC(=O)/C=C/c1ccco1	KB-3-1 tox inconclusive, HT1080-NT tox inconclusive, HT1080 IDH1KD tx inconclusive, SW480 rereplic 5.17µM
CCN1CCCC1CN(Cc1cc2ccc(C)cc2[nH]c1=O)C(=S)Nc1ccccc1C(=O)OC (stereo not given)	HT1080-NT tox inconclusive, MCF10A rerep inconclusive, HT1080 IDH1KD tx inconclusive, SW480 rereplic inconclusive
COc1ccc(N(CC(=O)NC2CCS(=O)(=O)C2)S(=O)(=O)c2ccc(Cl)c(Cl)c2)cc1 (stereo not given)	MCF10A rerep inconclusive
COc1cc(N(C)C)c(OC)cc1/C=C/c1ccnc2ccccc12	none (no result: HT1080-NT tox, MCF10A rerep, HT1080 IDH1KD tx, SW480 rereplic)
CCCCCC(=O)Nc1cccc(C2=NOC3(C2)C[C@@H](C(N)=O)N(C(=O)CC(c2ccccc2)c2ccccc2)C3)c1 (stereo not given in full)	KB-3-1 tox 16.4µM, MCF10A rerep inconclusive, HT1080 IDH1KD tx inconclusive
O=c1[nH]c2cc([N+](=O)[O-])ccc2c2ccccc12	KB-V1 MDR tox inconclusive, HT1080 IDH1KD tx inconclusive
COc1cc(C(C[N+](=O)[O-])c2c(C)cc3ccccn23)ccc1O (stereo not given)	KB-3-1 tox inconclusive, HT1080-NT tox inconclusive, KB-V1 MDR tox inconclusive, MCF10A rerep inconclusive, HT1080 IDH1KD tx 9.2µM, SW480 rereplic inconclusive
CCOC(=O)c1ccccc1O	none (no result: KB-3-1 tox, HT1080-NT tox, KB-V1 MDR tox, HT1080 IDH1KD tx)
O=C(CN1CCCN(Cc2ccc(F)cc2)S1(=O)=O)NCc1ccccc1Cl	none (no result: HT1080-NT tox, MCF10A rerep, HT1080 IDH1KD tx, SW480 rereplic)
CCCCC(O)(c1ccc(F)cc1)C(CN1CCOCC1)c1ccc(Cl)cc1 (stereo not given)	KB-3-1 tox inconclusive, HT1080-NT tox inconclusive, KB-V1 MDR tox 8.2µM, MCF10A rerep 7.31µM, HT1080 IDH1KD tx inconclusive, SW480 rereplic inconclusive
O=C/C(=C\Nc1ccc(Cl)cn1)c1nc2cc(Cl)ccc2o1	KB-3-1 tox inconclusive, MCF10A rerep 16.4µM
CCOc1cc(C(=O)Nc2ccc(-c3nc4cc(Cl)ccc4o3)cc2)cc(OCC)c1OCC	none (no result: HT1080-NT tox, MCF10A rerep, HT1080 IDH1KD tx, SW480 rereplic)
COc1ccc(-c2cc(C(=O)O)c3ccccc3n2)c(OC)c1	none
O=C(CCNS(=O)(=O)c1ccccc1)N1CCCCCCC1	none
CCN(CC)CCCC(C)NC(=O)c1c(NC(=O)c2ccccc2)sc2c1CCCC2 (stereo not given)	HT1080-NT tox inconclusive, MCF10A rerep 4.61µM, HT1080 IDH1KD tx inconclusive, SW480 rereplic inconclusive
COc1ccc(NC(=O)c2cc3c(C)nn(-c4ccccc4)c3s2)c(OC)c1	none (no result: HT1080-NT tox, MCF10A rerep, HT1080 IDH1KD tx, SW480 rereplic)
CCOC(=O)CNC(=O)c1sc2ncnc(N3CCc4ccccc4C3)c2c1C	KB-V1 MDR tox 15µM, MCF10A rerep inconclusive, SW480 rereplic inconclusive
COc1cc2c(C#N)c(N3CCN(c4ccccc4OC)CC3)nc(N)c2c(N)n1	KB-3-1 tox inconclusive, HT1080-NT tox inconclusive, KB-V1 MDR tox inconclusive, MCF10A rerep 10.3µM, HT1080 IDH1KD tx inconclusive, SW480 rereplic inconclusive
CCOC(=O)c1ccc2nc(Nc3nc4ccc(F)cc4s3)sc2c1	KB-V1 MDR tox inconclusive, MCF10A rerep 10.3µM
CC(C)CC(=O)Nc1nnc(S(=O)(=O)N(C)Cc2ccc(Cl)cc2)s1	none (no result: HT1080-NT tox, MCF10A rerep, HT1080 IDH1KD tx, SW480 rereplic)
CCOc1ccc(NC(=O)N2CCN(c3nnc(C)c4c(C)n(-c5ccccc5)nc34)CC2)cc1	none (no result: HT1080-NT tox, MCF10A rerep, HT1080 IDH1KD tx, SW480 rereplic)
